High-throughput results from PubChem BioAssay.
pPAFAH inh: pPAFAH (human) enzyme inhibition; Q13093; recombinant pPAFAH, FP-rhodamine probe fluorescence polarization; hit rate 1.5% among 330,000; inhibition, % at 3.39 µM; AID 463082;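 active means inhibition above the mean inhibition across the screen plus 3 SD, cut at about 25% in these data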;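 further: inhibitors block binding of the rhodamine activity-based probe so polarization drops; 0% = enzyme with DMSO and 100% = wells lacking pPAFAH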
Target sequence (Q13093 whole entry, looked up): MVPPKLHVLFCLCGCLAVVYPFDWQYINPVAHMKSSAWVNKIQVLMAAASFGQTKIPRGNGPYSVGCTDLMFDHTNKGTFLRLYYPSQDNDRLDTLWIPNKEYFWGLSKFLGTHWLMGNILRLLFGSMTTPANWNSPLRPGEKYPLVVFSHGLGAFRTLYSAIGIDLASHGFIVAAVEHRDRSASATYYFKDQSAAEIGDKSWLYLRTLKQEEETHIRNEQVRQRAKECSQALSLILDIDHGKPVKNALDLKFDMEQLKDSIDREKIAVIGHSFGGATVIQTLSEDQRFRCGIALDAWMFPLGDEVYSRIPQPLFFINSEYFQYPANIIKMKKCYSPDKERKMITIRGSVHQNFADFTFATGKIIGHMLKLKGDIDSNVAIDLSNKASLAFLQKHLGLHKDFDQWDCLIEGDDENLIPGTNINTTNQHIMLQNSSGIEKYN
PME-1 primary: PME-1 (human) inhibition; Q9Y570; recombinant PME-1, FP-Rh probe fluorescence polarization; inhibition, % at 5.9 µM; hit rate 0.53% among 320,000;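 active means inhibition above the campaign mean of all compounds plus 3 SD, cut at about 26% in these data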;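 further: competitive labeling of PME-1 active site by serine hydrolase directed probe; 0% = PME-1 with DMSO and 100% = wells lacking PME-1 enzyme; inhibitors block probe labeling so polarization falls and inhibition rises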
PAFAH1B3 FP inh: blocks human PAF acetylhydrolase 1B catalytic subunit 3 | Q15102 | recombinant PAFAH1B3, FP-rhodamine probe, fluorescence polarization | inhibition, % at 3.39 µM | hit rate 0.28% among 340,000;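 active means inhibition above the screen-wide average of all tested compounds plus 3 SD, cut at about 25% in these data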;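 further: 0% = enzyme with DMSO only and 100% = wells lacking PAFAH1B3 protein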
PAFAH2 FP inh: inhibitors of human PAFAH2. Q99487. inhibition, % at 3.39 µM. recombinant PAFAH2, FP-rhodamine activity probe, fluorescence polarization. hit rate 0.99% among 340,000;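 active means inhibition above the mean over all tested compounds plus 3 SD, cut at about 30% in these data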;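 further: inhibitors block probe labeling of enzyme so polarization drops; 0% = enzyme with DMSO and 100% = wells lacking PAFAH2 protein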
PAFAH1B2 inh: inhibitors of human PAFAH1B2. recombinant PAFAH1B2, FP-rhodamine activity probe, fluorescence polarization. inhibition, % at 3.39 µM. hit rate 1.2% among 340,000. AID 492953;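 active means inhibition above the mean of all tested compounds plus 3 SD, cut at about 24% in these data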;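 further: 0% = enzyme with DMSO and 100% = wells lacking PAFAH1B2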
Target sequence (P68402 whole entry, looked up): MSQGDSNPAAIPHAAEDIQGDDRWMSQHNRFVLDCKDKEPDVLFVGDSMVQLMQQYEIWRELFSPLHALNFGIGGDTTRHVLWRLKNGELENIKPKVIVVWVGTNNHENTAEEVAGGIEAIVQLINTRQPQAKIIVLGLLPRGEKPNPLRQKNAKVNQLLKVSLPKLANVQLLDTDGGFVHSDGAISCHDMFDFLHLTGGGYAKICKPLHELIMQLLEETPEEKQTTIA
Fam108B counter: Fam108B inhibition, counter-screen for RBBP9 inhibitors | inhibition, % at 9.51 µM | recombinant Fam108B, FP-Rh probe fluorescence polarization | AID 1947 | hit rate 0.33% among 300,000;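 active means inhibition above the screen mean inhibition plus 3 SD, computed separately per campaign, cut at about 18% in these data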;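 further: inhibitors lower polarization as less probe binds the enzyme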
Fam108b inh conf: Fam108b (mouse) hydrolase inhibition, confirmation assay | shares compounds with Fam108B counter | recombinant Fam108b, FP-Rh probe fluorescence polarization | inhibition, % at 9.51 µM | hit rate 44% among 930 | AID 1978;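 active means inhibition above a limit from the primary screen, the mean over all compounds plus 3 SD, cut at about 19% in these data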;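 further: 0% = median of active Fam108b wells and 100% = catalytically dead S170A mutant; inhibitors free the probe so polarization falls as inhibition rises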
Fam108b inh: inhibits mouse Fam108b in gel-based ABPP; shares compounds with Fam108B counter; recombinant Fam108b, fluorophosphonate probe; inhibition, % at 20 µM; hit rate 44% among 260; AID 588649; in the data active means inhibition above about 40%
Starred values were filed as active, the others as inactive; x = no result given. Sampled rows, rich in hits. Any-hit rate of the full collection: about 2.8%.

SMILES	pPAFAH inh	PME-1 primary	PAFAH1B3 FP inh	PAFAH2 FP inh	PAFAH1B2 inh	Fam108B counter	Fam108b inh conf	others
Cc1cc(C(=O)OCC(=O)Nc2ccccc2[N+](=O)[O-])c2ccccc2n1	6	-2	5	5	3	1	x
CCOC(=O)c1n[nH]c2ccccc12	2	-2	4	-7	6	0	x
Cc1onc(-c2c(Cl)cccc2Cl)c1NC(=O)NC1CCSC1 (configuration not stated)	5	7	x	x	x	1	x
Cc1ccc(NS(=O)(=O)c2cc([N+](=O)[O-])ccc2NNC(=S)Nc2cc(C)ccc2C)c(C)c1	23	23	3	17	2	27*	-16
O=C1c2ccccc2C(=O)C2OC12 (configuration not stated)	6	7	x	x	x	2	x
Cc1cc(C)nc(SCc2ccc(C(=O)N/N=C/c3cccc(O)c3O)cc2)n1	32*	26*	37*	0	21	50*	82*
Cc1cccc(NC(=S)N/N=C/c2c[nH]c3ccccc23)c1	18	39*	10	5	2	22*	16
C=CCNc1nc(Cl)nc(Nc2ccc(OCC)cc2)n1	1	6	6	-1	0	-2	x
Cc1ccc(-c2cc(-c3ccco3)c3c(N)c(C(=O)NN)oc3n2)cc1	32*	6	13	22	5	30*	13
O=S(=O)(NCCCSc1ccccc1)c1ccccc1F	3	5	0	4	21	1	x
O=C(Nc1nc(-c2ccco2)c(-c2ccco2)s1)c1cnccn1	33*	-3	x	x	x	25*	5
O=C(CNC(=O)c1ccncc1)N/N=C/c1cc(Br)ccc1O	0	-1	11	3	8	5	x
O=C(O)C1=CC(=C(c2ccc(O)c(C(=O)O)c2)c2ccc(O)c(C(=O)O)c2)C=CC1=O	66*	-55	x	x	x	53*	32*
O=C(NC1CCCCCCC1)c1c(O)c2ccccc2[nH]c1=O	1	2	-1	3	3	1	x
CCc1cc(/C(Cc2ccc3ccccc3n2)=N\O)c(O)cc1O	20	34*	41*	17	24	25*	30*
O=C(CCCN1C(=O)CSc2ncccc21)N1CCN(Cc2ccccc2)CC1	3	-1	5	3	2	3	x
COc1cc2nc(Nc3ccc(C)c(Cl)c3)nc(N)c2cc1OC	22	35*	20	10	12	23*	16
O=C1C=C(Nc2ccccc2C(=O)O)c2ccccc2C1=O	24	4	59*	39*	23	21*	36*	Fam108b inh=0
Cc1ccccc1C(C)NS(=O)(=O)c1ccc2c(c1)OCCO2 (configuration not stated)	-1	x	14	2	5	x	x
COc1ccc(NC(=O)CN(C)CC(=O)NCc2ccc(C)cc2)cc1	2	-3	-1	0	0	x	x
CC(=O)Oc1cc2c3c(c1)/C(=C1/SC(=S)NC1=O)C(=O)N3C(C)(C)C=C2C	30*	25	16	37*	48*	19*	22*
CN(C)C(=O)c1cc(C(=O)c2ccccc2C(F)(F)F)c[nH]1	4	-3	1	3	-4	1	x
O=C(NNc1c2ccccc2nc2ccccc12)c1ccc(O)cc1O	20	78*	13	-4	6	25*	12
Cc1cc(C(=O)OCC(=O)NC2CCS(=O)(=O)C2)c2ccccc2n1 (configuration not stated)	0	-3	10	1	6	3	x
COc1cccc(C2=NN(S(C)(=O)=O)C(c3cccs3)C2)c1 (configuration not stated)	-1	17	3	7	4	-3	x
SMILES	pPAFAH inh	PME-1 primary	PAFAH1B3 FP inh	PAFAH2 FP inh	PAFAH1B2 inh	Fam108B counter	Fam108b inh conf	others
O=C(Cn1cc(CCO)nn1)N1CCNCC1	7	5	-1	9	1	-1	x
COc1ccc2c(c1)CCc1c-2n[nH]c1C(=O)NCCC(C)C	8	-2	0	7	5	1	x
Cn1ccnc1C(=O)c1cccc(Br)c1	0	-4	2	-1	1	4	x
CSc1ncccc1C(=O)OCC(=O)Nc1ccc(Cl)cn1	4	x	1	4	3	x	x
C=CCN(C(=O)c1csnn1)C(C(=O)NC1CCCC1)c1ccccc1 (configuration not stated)	1	1	8	-3	0	0	x
CCOc1ccc(NC(=O)CN(C)C(=O)Cc2c(C)nc3ccccc3c2C)cc1OCC	9	2	0	3	3	0	x
NNC(=O)c1oc2nc(-c3cccs3)cc(-c3ccco3)c2c1N	32*	14	6	15	11	24*	24*
COc1cc(/C=N/NC(=O)Cn2cnc3ccccc3c2=O)ccc1O	2	-3	10	-1	0	-2	x
O=C(COC(=O)C1CCC1)Nc1cccc(Cl)c1	0	-2	-2	3	0	0	x
COc1ccc(CCNC(=O)c2cccc(S(=O)(=O)NC(C)c3ccccc3)c2)cc1 (configuration not stated)	0	-1	5	3	22	x	x
CCCn1c(=N)n(CC(=O)c2ccc([N+](=O)[O-])cc2)c2ccccc21	11	14	10	2	2	24*	2
CCCn1c(=N)c(S(=O)(=O)c2ccccc2)cc2c(=O)n3ccccc3nc21	7	2	4	14	4	-3	x
O=[N+]([O-])c1ccc2nc(-c3ccc(Cl)cc3)[nH]c2c1	11	-11	0	-5	1	20*	6
CCc1ccc(S(=O)(=O)/N=C2\C=C(Nc3ccc(C(=O)O)cc3)C(=O)c3ccccc32)cc1	33*	30*	58*	50*	32*	58*	74*	Fam108b inh=0
O=C(Nc1ccc(F)cc1)Nc1ccc(N2CCCC2)c(S(=O)(=O)Nc2ccccc2Cl)c1	25*	26	-7	-24	-6	25*	37*	Fam108b inh=95*
COc1ccccc1NC(=O)Nc1ccc(NC(=O)c2ccccc2O)cc1	12	0	13	5	0	21*	-2
O=C(CCn1cccn1)Nc1ccc2c(c1)OCO2	-1	8	11	7	2	18*	6
CC(=O)Nc1ccc(N=Cc2c(O)c(C(=O)Nc3ccccc3)cc3ccccc23)cc1	11	3	x	x	x	22*	14
O=C(Nc1cc(Sc2ccccn2)cc([N+](=O)[O-])c1)c1ccc([N+](=O)[O-])cc1	6	4	-5	-17	-9	19*	5
O=C(Nc1ccc(N2CCCC2)c(S(=O)(=O)Nc2cccc(C(F)(F)F)c2)c1)c1cccs1	3	8	9	-30	0	21*	33*	Fam108b inh=85*
O=C(N/N=C/c1c(O)ccc2ccccc12)c1cccc(C(F)(F)F)c1	30*	15	13	10	12	19*	9
O=C(NCC1CC1)c1ccc(Nc2nc3ccc(Br)cc3[nH]2)cc1	19	7	24	-16	18	19*	48*	Fam108b inh=75*
